Our source for the activity change, negative = inhibition values is PubChem BioAssay AID504652 (National Center for Advancing Translational Sciences (NCATS), 2011).

Values joined by “and” are separate entries in the source; they are usually repeats but may differ in a detail not shown here. Equal values may be shown once. In all, about 360,000 compounds went through this assay and about 11,000 (3.1%) were called active. Rule as the data show it: active = activity change below about -30%; inactive = the rest. This excerpt belongs to a sample that is enriched for actives. A structure can be active in one record and inactive in another.
% is scaled to controls: 0 for no effect and ±100 for the full control effect.

D(1A) dopamine receptor (Homo sapiens), sequence (P21728 whole entry, looked up): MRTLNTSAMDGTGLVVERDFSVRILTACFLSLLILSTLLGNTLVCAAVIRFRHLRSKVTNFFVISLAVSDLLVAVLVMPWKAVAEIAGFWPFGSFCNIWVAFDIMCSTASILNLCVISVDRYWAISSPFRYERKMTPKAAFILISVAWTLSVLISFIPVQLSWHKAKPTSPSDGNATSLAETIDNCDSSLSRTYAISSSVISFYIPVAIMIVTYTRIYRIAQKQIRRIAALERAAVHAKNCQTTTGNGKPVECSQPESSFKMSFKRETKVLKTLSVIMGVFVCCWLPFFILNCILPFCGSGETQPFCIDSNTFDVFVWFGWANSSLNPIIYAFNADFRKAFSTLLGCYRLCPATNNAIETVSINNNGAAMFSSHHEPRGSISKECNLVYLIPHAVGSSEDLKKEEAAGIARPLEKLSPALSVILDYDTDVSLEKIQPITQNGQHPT

The target in the assay is D(1A) dopamine receptor (Homo sapiens) (UniProt P21728). Put plainly: Antagonist of Human D 1 Dopamine Receptor: qHTS. The note with it: HEK293 TREx D1 cells, calcium flux, dopamine EC80; at 10 µM; stronger effect = lower value. A digest of the protocol:
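Tetracycline-induced HEK293 T-REx cells with force-coupled D1 receptor were loaded with a no-wash calcium dye. Compound was added after a 10 s baseline and read kinetically for 180 s; EC80 dopamine was then added and calcium flux followed another 180 s.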
As to `O=[N+]([O-])c1cc(-c2nc(-c3ccccc3)no2)ccc1NCc1ccco1`, the activity change, negative = inhibition is -9.94% (inactive).
Consider `Cc1cc2c(cc1S(=O)(=O)CCC(=O)Nc1ccc(OC(F)(F)F)cc1)OCC(=O)N2`, for which the activity change, negative = inhibition was -0.986% (inactive).
On to `CC(C)(COC(=O)Nc1ccccc1)COC(=O)Nc1ccccc1`, for which the activity change, negative = inhibition was -3.78% (inactive).
Next, `Cn1c(=O)c(=O)n(C)c2cc(S(=O)(=O)NCCc3ccccc3)ccc21`: -4.68% (inactive).
As to `O=C(c1cc(-c2ccc(Cl)cc2)on1)N1CCN(c2ccccc2)CC1`, the activity change, negative = inhibition is 8.05% (inactive).
Next, `O=C(CC(O)(C(F)(F)F)C(F)(F)F)Nc1ccc(Cl)c(Cl)c1`: -45.8% (active); `CCS(=O)(=O)c1nc(S(=O)(=O)c2ccc(C)cc2)c(NCc2ccc(Cl)cc2)s1`: -4.62% (inactive); `COc1ccc(OCC(=O)Nc2ccc(N3CCC(C)CC3)cc2)cc1`: -33.3% (active).
With `COc1ccc(-c2noc(CSc3nc(C)cc(=O)[nH]3)n2)cc1OC` the figure was 12.5% (inactive).
Next, `COc1ccc(OC)c(CNC(=O)c2c3c(nc4ccccc24)C(=O)N(C2CCCCC2)C3)c1`: 18.9% (inactive); `Cc1cccc(NC(=O)c2ccc3nc(C(C)C)oc3c2)c1C`: 9.09% (inactive).
For the molecule `COc1ccccc1C(=O)Nc1ccnn1C1CCN(Cc2cnn(C)c2)CC1`, the activity change, negative = inhibition is 1.08% (inactive).
Turning to `Cn1ccc2cc(S(=O)(=O)N3CCCC(C(=O)NCc4ccccc4F)C3)ccc21` (stereo not drawn), the activity change, negative = inhibition was -17.1% (inactive).
Next, `CCN1CCN(CC(=O)Nc2sc3c(c2C#N)CCC3)CC1`: -11.5% (inactive); `Cc1ccc(C(=O)OCC(=O)N2CC(C)CC(C)C2)cc1S(=O)(=O)N1CCCCC1` (stereo not drawn): -14.5% (inactive); `COc1ccc(C(=O)NCCc2ccc(S(N)(=O)=O)cc2)cc1OC`: -31% (active).
With `CCN(CC)c1ccc(NC(=O)CN2CCN(CC(=O)Nc3ccc(Cl)cc3)CC2)cc1` the figure was 7.6% (inactive); with `CC(=O)N1CCCc2cc(S(=O)(=O)N3CCC(C(=O)NC4CCCCC4)CC3)ccc21`, 0.0767% (inactive).
Next, `Cc1cccc(NC(=O)CN(c2ccc(C(C)C)cc2)S(=O)(=O)c2c(C)nn(C)c2C)c1C`: -5.46% (inactive); `CCCCN(CC)C(=O)c1ccc2c(c1)OCO2`: -2.46% (inactive).
Take `CCc1ccc2nc(N(CCCN(C)C)C(=O)c3ccc4c(c3)OCCO4)sc2c1`: the activity change, negative = inhibition was -34.9% (active).
With `O=C(Nc1ccc(S(=O)(=O)N2CCCCC2)cc1)C1CCN(C(=O)c2ccc(F)cc2)CC1` the figure was -10.9% (inactive); with `COc1cccc(C(=O)NCc2ccc3c(c2)CCN3C(=O)c2ccncc2)c1`, -7.86% (inactive).
For the molecule `CC(=O)Nc1ccc(NC(=O)C2CCCN(S(=O)(=O)c3ccc4c(c3)CCCC(=O)N4)C2)cc1` (stereo not drawn), the activity change, negative = inhibition is 0.61% (inactive).
Next, `Cc1c(CNC2CCCCC2)c(C(=O)O)c(C)n1Cc1cccc(Cl)c1`: -7.13% (inactive); `CCN(c1cccc(C)c1)S(=O)(=O)c1ccc(-c2coc(C)n2)cc1`: -16.9% (inactive).
For the molecule `COc1ccc(-c2cc(-c3nc(-c4cc(OC)c(OC)c(OC)c4)no3)[nH]n2)c(OC)c1`, the activity change, negative = inhibition was 27% (inactive).
With `O=C(c1cc(-c2ccc(F)cc2)on1)N1CCN(c2ccc(F)cc2)CC1` the figure was 6.41% (inactive) and -30% (active).
Turning to `COc1ccc(S(=O)(=O)Nc2cc3c(C(=O)OC(C)C)c(C)oc3c3ccccc23)cc1`, the activity change, negative = inhibition was -3.34% (inactive).
Next, `O=C(Nc1ccc(S(=O)(=O)N2CCC(c3nc4ccccc4s3)CC2)cc1)c1ccccc1F`: 11% (inactive); `CCOc1ccc(C(=O)Nc2ccc(S(=O)(=O)NCC3CCCO3)cc2)cc1OCC` (stereo not drawn): -38.2% (active); `O=C(CSc1nnc(-c2cccnc2)n1Cc1ccco1)c1ccc(Cl)c(Cl)c1`: 18.2% (inactive).
Consider `Cc1nn(Cc2ccc(C(=O)N3N=C(C(F)F)CC3(O)C(F)F)cc2)c(C)c1[N+](=O)[O-]` (stereo not drawn), for which the activity change, negative = inhibition is -31.2% (active).
On to `O=C(Cn1c(=O)n(Cc2cccs2)c(=O)c2cccnc21)Nc1ccc(F)cc1`, for which the activity change, negative = inhibition was 2.03% (inactive).
With `CCCc1nn2c(=O)cc(COC(=O)c3ccc(NC(=O)C(C)Oc4ccccc4)cc3)nc2s1` (stereo not drawn) the figure was 3.83% (inactive).
With `COc1cc(NC(=O)c2nn(-c3ccc(C)cc3)c(=O)c3c2c2ccccc2n3C)cc(OC)c1OC` the figure was -20.1% (inactive); with `Cc1ccc2nc(N(CCN(C)C)C(=O)C3=COCCO3)sc2c1`, -34.5% (active); with `CC(=O)c1ccc(NC(c2ccc(F)cc2)c2nnc(-c3ccccc3)o2)cc1` (stereo not drawn), -24.1% (inactive).
Next, `Cn1c(=O)nc2n(-c3ccc(Br)cc3)c3cccc(Cl)c3cc-2c1=O`: -15.6% (inactive); `CCC(=O)N1CCc2cc(S(=O)(=O)NC(Cc3ccccc3)C(=O)NCc3ccc(C)cc3)ccc21` (stereo not drawn): 20.6% (inactive); `Brc1cccc(-c2nnc3n2CCC3)c1`: 4.2% (inactive).
On to `CC1CCCN(S(=O)(=O)c2ccc3[nH]c(=O)cc(C(=O)NCCc4ccc(Cl)cc4)c3c2)C1` (stereo not drawn), for which the activity change, negative = inhibition was 15.9% (inactive).
For `CN1CCN(C2=NCCO2)CC1`, the activity change, negative = inhibition is -33% (active).
With `CCOc1c2ccc(C(=O)NCc3ccc4c(c3)OCO4)cc2nn1C` the figure was 3.09% (inactive); with `O=C(CSc1nnc(-c2ccc(NS(=O)(=O)c3ccccc3)cc2)o1)NCC1CCCO1` (stereo not drawn), -3.8% (inactive); with `CC1=NN(C(=O)CCc2ccccc2O)C(O)(C(F)(F)F)C1` (stereo not drawn), 12.3% (inactive).
Regarding `COc1cc(C)ccc1OCCSc1nc2ccc(NC(=O)c3ccc(C)cc3)cc2s1`, the activity change, negative = inhibition was 5.21% (inactive).
Consider `COc1ccc(S(=O)(=O)NCCSc2nnnn2-c2ccccc2)cc1`, for which the activity change, negative = inhibition is -6.65% (inactive).
With `O=C(CSCc1cnn(-c2ccccc2)c1-n1cccc1)NCc1ccc(Cl)cc1` the figure was 5.55% (inactive); with `CCOc1ccc(OCC)c(Nc2nc3ccccc3n3nnnc23)c1`, 1.86% (inactive); with `CCc1ccccc1NC(=O)c1cnn(-c2ccc(F)cc2)c1C1CCNCC1`, -15.1% (inactive).
Regarding `COc1ccc(S(=O)(=O)c2c(Nc3cccc(Cl)c3)sc(C(=O)c3ccccc3)c2N)cc1`, the activity change, negative = inhibition is -73.9% (active).
With `CCOC(=O)c1cccc(NS(=O)(=O)c2c(C(=O)N3CCCCCC3)c(C)n(C)c2C)c1` the figure was 14.9% (inactive); with `CN(C)c1ccc(C(CNS(=O)(=O)c2cc(F)ccc2F)N2CCOCC2)cc1` (stereo not drawn), -3.66% (inactive).
Next, `CN(Cc1ccccc1)c1ccc(-c2nc(-c3ccccc3)no2)cc1[N+](=O)[O-]`: -53.5% (active); `O=C(NCCCN1CCOCC1)c1ccccc1NS(=O)(=O)c1ccc(Br)cc1`: -0.557% (inactive).
As to `CCS(=O)(=O)n1nc(-c2ccc(OC)cc2)nc1SC`, the activity change, negative = inhibition is -19.3% (inactive).
With `CCN(CC)C(=O)CC(c1ccc2c(c1)OCO2)c1c(OC)cc(OC)c2c(-c3ccccc3)cc(=O)oc12` (stereo not drawn), the activity change, negative = inhibition is -44.6% (active).
